Drawing on PubChem BioAssay (EPA / NIEHS), this text covers outcome for 30 molecules.

Results filed as inconclusive are left out. The source made the active and inactive calls. How the source made its calls: active means hit-call score of the fitted dose curve at least 0.9, where 1 is the maximum; inconclusive means response in the unintended direction; inactive means score below 0.9.

Read-out in this experiment: organic anion transporter (SLCO1B1), SLCO1B1 (gene 10599)
Kind of experiment: CLD_SLCO1B1_24hr: CellzDirect (CLD) Gene Expression Assay for organic anion transporter (SLCO1B1) at 24 hours (AID 2283690). The protocol: CLD_24hr is a cell-based, multiplexed-readout assay that uses hepatocyte, a human liver primary cell, with measurements taken at 24 hours after chemical dosing in a 96-well plate.CLD_SLCO1B1_24hr is one of 16 assay component(s) measured or calculated from the CLD_24hr assay. It is designed to make measurements of mRNA induction, a form of inducible reporter, as detected with chemiluminescence signals by Quantitative Nuclease Protection Assay (qNPA) technology.Data from the assay component CLD_SLCO1B1_24hr was analyzed at the endpoint, CLD_SLCO1B1_24hr, in the positive analysis fitting direction relative to DMSO as the negative control and baseline of activity. Using a type of inducible reporter, gain-of-signal activity can be used to understand changes in the reporter gene as they relate to the gene SLCO1B1. Furthermore, this assay endpoint can be referred to as a primary readout. To generalize the intended target to other relatable targets, this assay endpoint is annotated to the transporter intended target family, where subfamily is organic anion transporter.
Human hepatocyte cultures were treated daily for two consecutive days with fresh dosing solutions containing appropriate concentrations of the 320 ToxCast chemicals (chemical identities were blinded to CellzDirect and other ToxCast collaborators), vehicle control (0.2% DMSO), and positive control inducers as summarized in Table 1. Due to the large number of treatment groups and chemicals examined, the ToxCast chemicals were divided into two groups (spanning two independent cultures of hepatocytes from separate donor preparations (Hu778: ToxCast plates 1 and 2; Hu776: ToxCast plates 3 and 4). Each preparation of human hepatocyte cultures was treated with respective vehicle control, medium only control, set of six positive controls/reference chemicals for the five hepatic receptor pathways, and a subset of eight of the ToxCast chemicals (indoxacarb, pyrithiobac-sodium, norflurazon, cyhalofop-butyl, methomyl, thiram, acetochlor, and propiconazole). These replicate data, coupled with internal replicates designed within the blinded ToxCast chemical library, provided additional data to evaluate interindividual differences between hepatocyte preparations and their potential impact on chemical profiles.Cell morphology and integrity were evaluated using phase-contrast microscopy as an indicator of hepatocyte cell health (Tyson & Green, 1987). Cultures for each treatment group (i.e., media, vehicle [0.2% DMSO], positive control inducers [multiple concentrations], and the ToxCast chemicals [multiple concentrations]) were observed and cell morphology was assessed relative to vehicle control cultures at each harvest time point (0, 6, 24, or 48 h). […] Images were evaluated at the conclusion of the study to assess changes in cell integrity and account for the effects of chemical exposure on uncharacteristic changes in concentration-dependent gene expression profiles. The results from these determinations of apparent cytotoxicity were annotated (yes/no) alongside the corresponding qNPA data for reference.At the conclusion of each treatment period, hepatocyte cultures (96-well) were washed with 1 volume of HBSS, lysed by addition of 25 ul ArrayPlate lysis buffer (HTG, Tucson, AZ), and 70 ul/well of Denaturation Oil, denatured by incubation at 95C for 10 min, and frozen at approximately -70C until analysis by nuclease protection assay (qNPA) (Roberts et al., 2007). For qNPA analysis, cell lysates were thawed at 50C for approximately 30 min, qNPA probes were added, and samples were incubated at 95C for 10 min to begin the detection process by denaturing the target RNA, dissociating the duplexes and secondary structure hybridization. At the conclusion of the hybridization period, S1 nuclease reagent was added to each sample to digest all nonprotected nucleotides at 50C for 60-90 min. […]
Regarding `Cc1c(COC(=O)[C@@H]2[C@H](/C=C(\Cl)C(F)(F)F)C2(C)C)cccc1-c1ccccc1`, the result was inactive.

In the case of `CCCN(CC)CC1COC2(CCC(C(C)(C)C)CC2)O1` (stereo not given), the call was inactive.

As to `Cc1cnc(C2=NC(C)(C(C)C)C(=O)N2)c(C(=O)O)c1` (stereo not given), the call was inactive.

With `O=C1C2CC=CCC2C(=O)N1SC(Cl)(Cl)Cl` (stereo not given), the molecule was called inactive.

For the molecule `Clc1nc(Cl)nc(Nc2ccccc2Cl)n1`, the molecule was classed as inactive.

On to `COP(=O)(OC)O/C(C)=C/C(=O)N(C)C`, for which the molecule was called inactive.

In the case of `OC(c1ccc(Cl)cc1)(c1ccc(Cl)cc1)C(Cl)(Cl)Cl`, the molecule was called inactive.

For the molecule `CN=C=S`, the outcome was inactive.

Consider `CC(C)N1C(=O)N(c2ccccc2)CSC1=NC(C)(C)C`, for which the molecule was called inactive.

As to `COP(=S)(OC)Oc1ccc([N+](=O)[O-])c(C)c1`, the molecule was called inactive.

Take `CNC(=O)N(C)c1nnc(C(C)(C)C)s1`: the molecule was called inactive.

For `CC(C)Oc1cccc(NC(=O)c2ccccc2C(F)(F)F)c1`, the molecule was classed as inactive.

On to `CO/N=C(/C1=NOCCO1)c1ccccc1Oc1ncnc(Oc2ccccc2Cl)c1F`, for which the call was inactive.

For the molecule `CS(=O)(=O)c1cc(C(F)(F)F)ccc1C(=O)c1cnoc1C1CC1`, the molecule was called inactive.

Take `N#Cc1c(Cl)cccc1Cl`: the outcome was inactive.

Regarding `O=C(O)c1c(Cl)ccc2cc(Cl)cnc12`, the outcome was inactive.

In the case of `Clc1cccc(C(Cl)(Cl)Cl)n1`, the result was inactive.

Regarding `CCOP(=O)(OCC)Oc1nc(Cl)c(Cl)cc1Cl`, the outcome was inactive.

For the molecule `CC1(C)CON(Cc2ccccc2Cl)C1=O`, the result was inactive.

For `CCNC(=O)NC(=O)C(C#N)=NOC`, the molecule was classed as inactive.

Turning to `CCCCC(C#N)(Cn1cncn1)c1ccc(Cl)cc1` (stereo not given), the call was inactive.

With `Nc1c(Cl)c(F)nc(OCC(=O)O)c1Cl`, the outcome was inactive.

Regarding `COCC(C)N(C(=O)CCl)c1c(C)csc1C` (stereo not given), the result was inactive.

On to `COCC(=O)N(c1c(C)cccc1C)C(C)C(=O)OC` (stereo not given), for which the result was inactive.

For the molecule `Cc1ccc(N=CN(C)C=Nc2ccc(C)cc2C)c(C)c1`, the molecule was classed as inactive.

`CC(C)=CC1C(C(=O)OCc2coc(Cc3ccccc3)c2)C1(C)C` (stereo not given): the outcome was inactive.

With `CCCC(=NOCC)C1=C(O)CC(CC(C)SCC)CC1=O` (stereo not given), the molecule was called inactive.

Consider `O=c1n(Cl)c(=O)n(Cl)c(=O)n1Cl`, for which the molecule was classed as inactive.

Turning to `COC(=O)NS(=O)(=O)c1ccc(N)cc1`, the molecule was called inactive.

For the molecule `CSC(=O)c1c(C(F)F)nc(C(F)(F)F)c(C(=O)SC)c1CC(C)C`, the call was inactive.
